Results filed as inconclusive are left out. Where a call stands in place of a potency, no number is given. Activity calls are given as the source filed them. Calls come from the whole dose curve; as a rule, active = well fitted curve in the direction sought with a large enough effect; inconclusive = small, poorly fitted or top-dose-only effect, or another doubt; inactive = no such curve, though single readings can be large; an effect the other way counts as inactive or inconclusive.
What was measured:
[1] = qHTS for Inhibitors of the Aldehyde Dehydrogenase Family (ALDH1A2, ALDH1A3, ALDH2, ALDH3A1) (AID 2061307); note: nearly all actives have a fitted effect of over 50% in size; for potency: test system not described further here; potency is the fitted concentration of half-maximal effect
[2] = target: Aldehyde dehydrogenase, mitochondrial (Homo sapiens) (UniProt P05091); experiment: qHTS for Inhibitors of the Aldehyde Dehydrogenase Family (ALDH2) Primary screen (AID 2061308); note: nearly all actives have a fitted effect of over 55% in size
[3] = target: Retinal dehydrogenase 2 (Homo sapiens) (UniProt O94788); experiment: qHTS for Inhibitors of the Aldehyde Dehydrogenase Family (ALDH1A2) Confirmation screens (AID 2061314); note: nearly all actives have a fitted effect of over 65% in size
[4] = target: Retinaldehyde dehydrogenase 3 (Homo sapiens) (UniProt P47895); experiment: qHTS for Inhibitors of the Aldehyde Dehydrogenase Family (ALDH1A3) Primary screen (AID 2061315)
[5] = target: Aldehyde dehydrogenase 1A1 (Homo sapiens) (UniProt P00352); experiment: qHTS for Inhibitors of the Aldehyde Dehydrogenase Family (ALDH1A1) Confirmatory screens (AID 2061316); note: nearly all actives have a fitted effect of over 65% in size; note: potency is the fitted concentration of half-maximal effect
[6] = target: Retinaldehyde dehydrogenase 3 (Homo sapiens) (UniProt P47895); experiment: qHTS for Inhibitors of the Aldehyde Dehydrogenase Family (ALDH1A3) Confirmatory screens (AID 2061311); note: nearly all actives have a fitted effect of over 60% in size

## O=C(NCCCCc1ccccc1)C1CCN(c2nc(-c3ccc(Br)cc3)cs2)CC1
[1]
  Potency: 3.57 µM (active)
[2]
  Potency: inactive
[3]
  Potency: inactive
[4]
  Potency: inactive
[5]
  Potency: 8.96 µM (active)

## COc1ccc(NC(=O)CN(C)C(=O)c2cc3c(s2)CCC3)cc1
[1]
  Potency: inactive
[2]
  Potency: inactive
[4]
  Potency: inactive

## O=C(O)c1ccc(O)c2ncc(-c3ccc(C(=O)N4CCNCC4)cc3)cc12
[1]
  Potency: inactive
[2]
  Potency: inactive
[4]
  Potency: inactive
[5]
  Potency: inactive

## CC(C)Oc1cccc(-c2cnc(N3CCC(C(N)=O)CC3)s2)c1
[1]
  Potency: inactive
[2]
  Potency: inactive
[4]
  Potency: inactive

## CC(=O)N1CCc2cc(-c3nc(NC(=O)Cc4ccc5c(c4)OCO5)sc3C)ccc21
[1]
  Potency: 2.01 µM (active)
[2]
  Potency: inactive
[4]
  Potency: inactive
[5]
  Potency: 10.1 µM (active)

## CC(C)(C)OC(=O)NCCOCCOCCOCCn1ncc2c1CCCC2NC(=O)c1ccccn1 (stereo unspecified)
[1]
  Potency: inactive
[2]
  Potency: inactive
[4]
  Potency: inactive

## NC(=O)C1CCN(c2nc(-c3ccccc3N)cs2)CC1
[1]
  Potency: 7.12 µM (active)
[2]
  Potency: inactive
[4]
  Potency: inactive
[5]
  Potency: 12.7 µM (active)

## CCOC(=O)c1ccc(-n2cccc2/C=C2\NC(=O)NC2=O)cc1
[1]
  Potency: inactive
[2]
  Potency: inactive
[4]
  Potency: inactive

## N#Cc1ccc(CNc2nc(-c3ccccc3C(F)(F)F)nc3ccccc23)cc1
[1]
  Potency: 17.9 µM (active)
[2]
  Potency: inactive
[4]
  Potency: inactive
[5]
  Potency: 14.2 µM (active)

## COc1ccc(OCc2cc(C3Nc4ccccc4C(=O)N3Cc3ccccc3)ccc2OC)cc1 (stereo unspecified)
[1]
  Potency: 5.65 µM (active)
[2]
  Potency: inactive
[4]
  Potency: inactive

## CN(Cc1ccco1)c1ncnc2ccc(-c3ccoc3)cc12
[1]
  Potency: inactive
[2]
  Potency: inactive
[4]
  Potency: inactive
[5]
  Potency: 12.7 µM (active)

## O=S(=O)(c1ccc2c(c1)OCO2)N1CCN(S(=O)(=O)c2c(F)cccc2F)CC1
[1]
  Potency: inactive
[2]
  Potency: inactive
[4]
  Potency: inactive

## Cc1[nH]c2ccccc2c1C1=C(NCCc2ccc(F)cc2)C(=O)N(C)C1=O
[1]
  Potency: 0.896 µM (active)
[2]
  Potency: inactive
[4]
  Potency: inactive

## COC(=O)c1ccc(O)c2ncc(-c3ccc(C(=O)N4CCNCC4)cc3)cc12
[1]
  Potency: inactive
[2]
  Potency: inactive
[4]
  Potency: inactive
[5]
  Potency: inactive

## CNc1sc(-c2cccc3ccccc23)nc1C(=O)OC
[1]
  Potency: 15.9 µM (active)
[2]
  Potency: inactive
[4]
  Potency: inactive
[5]
  Potency: 14.2 µM (active)

## N[C@@H](Cc1ccc(OS(=O)(=O)c2cccnc2)cc1)C(=O)N1CCN(c2ccccc2)CC1
[1]
  Potency: 5.65 µM (active)
[2]
  Potency: inactive
[4]
  Potency: inactive
[5]
  Potency: 10.1 µM (active)

## COc1ccc(C2Nc3ccccc3C(=O)N2Cc2ccccn2)cc1COc1ccc(NC(C)=O)cc1 (stereo unspecified)
[1]
  Potency: 6.31 µM (active)
[2]
  Potency: inactive
[4]
  Potency: inactive

## CC(=O)C1CCN(c2ncc(-c3cccc(N(C)C)c3)s2)CC1
[1]
  Potency: 5.65 µM (active)
[2]
  Potency: inactive
[4]
  Potency: inactive
[5]
  Potency: 10.1 µM (active)

## COc1ccc(C2Nc3ccccc3C(=O)N2C2CCCC2)cc1COc1ccc(NC(C)=O)cc1 (stereo unspecified)
[1]
  Potency: 1.59 µM (active)
[2]
  Potency: inactive
[4]
  Potency: inactive
[5]
  Potency: 20.1 µM (active)

## NC(=O)C1CCN(c2nc(-c3ccccc3[N+](=O)[O-])cs2)CC1
[1]
  Potency: 12.7 µM (active)
[2]
  Potency: inactive
[4]
  Potency: inactive
[5]
  Potency: 5.04 µM (active)

## COc1ccc(C2Nc3ccccc3C(=O)N2Cc2ccccc2OC)cc1COc1ccc(NC(C)=O)cc1 (stereo unspecified)
[1]
  Potency: 2.25 µM (active)
[2]
  Potency: inactive
[4]
  Potency: inactive
[5]
  Potency: 22.5 µM (active)

## COc1cccc(CNc2ccc(S(=O)(=O)Nc3ccc(C)nc3)cc2)c1O
[1]
  Potency: inactive
[2]
  Potency: inactive
[4]
  Potency: inactive
[5]
  Potency: inactive

## Fc1cnc(-c2ccccc2C(F)F)nc1NCC1CCN(c2cnccn2)CC1
[1]
  Potency: inactive
[2]
  Potency: inactive
[4]
  Potency: inactive

## O=C(OCC#CCSc1nnc(-c2cccc3ccccc23)o1)c1ccc(Br)cc1
[1]
  Potency: inactive
[2]
  Potency: inactive
[4]
  Potency: inactive
[5]
  Potency: inactive

## Cc1nc(-c2ccccc2)oc1-c1ccc2ncnc(NCc3ncc[nH]3)c2c1
[1]
  Potency: inactive
[2]
  Potency: inactive
[4]
  Potency: inactive

## N#Cc1nc(-c2ccc(COc3ccccc3)o2)oc1N1CCN(c2ccccc2)CC1
[1]
  Potency: inactive
[6]
  Potency: inactive

## Cc1cnc(-c2ccccc2C2COC2)nc1NCc1ccc(-n2ccnn2)cc1
[1]
  Potency: inactive
[2]
  Potency: inactive
[4]
  Potency: inactive

## COc1ccc(C2Nc3ccccc3C(=O)N2CCc2ccc(Cl)cc2Cl)cc1COc1ccc(NC(C)=O)cc1 (stereo unspecified)
[1]
  Potency: 3.57 µM (active)
[2]
  Potency: inactive
[4]
  Potency: inactive

## CSc1ccc(-c2cnc(N3CCC(C(N)=O)CC3)s2)cc1
[1]
  Potency: 3.18 µM (active)
[2]
  Potency: inactive
[4]
  Potency: inactive

## OCc1ccc(-c2ccc3ncnc(NCCc4cnc[nH]4)c3c2)o1
[1]
  Potency: inactive
[2]
  Potency: inactive
[4]
  Potency: inactive
[5]
  Potency: 10.1 µM (active)

— PubChem BioAssay (NCATS)
